Assay results as given in PubChem BioAssay (Tox21).
Activity calls are given as the source filed them. Unless noted, the call rests on the fitted dose curve; in most records, active means well fitted curve in the direction sought with a large enough effect in the repeat runs; inconclusive means weak or mixed curves; inactive means no such curve, though single readings can be large; an effect the other way counts as inactive or inconclusive.

Experiments:
[1] = qHTS assay to identify small molecule antagonists of the thyroid receptor (TR) signaling pathway - cell viability counter screen (AID 743064); further: nearly all actives have a fitted effect of over 50% in size
Outline: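 Same-well viability check: GH3.TRE-Luc cells stimulated with 1 nM T3 alongside test compound for 23.5 h, followed by CellTiter-Fluor fluorescence.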

[2] = target: Estrogen receptor (Homo sapiens) (UniProt P03372); test: qHTS assay to identify small molecule antagonists of the estrogen receptor alpha (ER-alpha) signaling pathway (AID 743069; active means well fitted curve in the direction sought with a large enough effect in the signal ratio in the repeat runs, not every such curve was filed as active; inconclusive means weak or mixed curves, or effect the other way; inactive means no such curve, though single readings can be large or run the other way; the % refers to the signal ratio)
Outline: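 Reporter cells (ER-alpha-bla, HEK293 background) are conditioned overnight in stripped-serum medium (2% charcoal-stripped FBS). Compound and 17beta-estradiol exposure runs 18 hr at 37C, 5% CO2.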

[3] = qHTS assay to identify small molecule antagonists of the estrogen receptor alpha (ER-alpha) signaling pathway - cell viability counter screen (AID 743074; calls by dose curve;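 further: HEK293 cells carrying ER-alpha-UAS-bla reporter stimulated with 17beta-estradiol; nearly all actives have a fitted effect of over 45% in size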)
[4] = target: Estrogen receptor (Homo sapiens) (UniProt P03372); test: qHTS assay to identify small molecule agonists of the estrogen receptor alpha (ER-alpha) signaling pathway (AID 743075; calls by dose curve;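 further: HEK293 GripTite cells with ER-alpha and UAS-driven beta-lactamase reporter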; further: potency means the concentration at half of the fitted maximal effect)
[5] = target: Estrogen receptor (Homo sapiens) (UniProt P03372); test: qHTS assay to identify small molecule agonists of the estrogen receptor alpha (ER-alpha) signaling pathway using the BG1 cell line (AID 743079); settings: BG1Luc4E2 cells, ERE-luciferase agonist, 22 h; activation: at 70.3 µM (top of the series); further: nearly all actives have a fitted effect of over 20% in size; further: potency means the concentration at half of the fitted maximal effect
[6] = qHTS assay to identify small molecule antagonists of the estrogen receptor alpha (ER-alpha) signaling pathway using the BG1 cell line (AID 743080; calls by dose curve;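 further: BG1 cells stimulated with 17beta-estradiol alongside compound; nearly all actives have a fitted effect of over 25% in size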)
Outline: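 After 5 days in phenol-red-free 10% charcoal-stripped FBS medium, BG1-Luc-4E2 cells were seeded, left 24 h at 37 C, co-treated with compounds and 17beta-estradiol for 21.5 h, then assayed for viability and luciferase.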

[7] = qHTS assay to identify small molecule antagonists of the estrogen receptor alpha (ER-alpha) signaling pathway using the BG1 cell line - cell viability counter screen (AID 743081);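 further: compound given together with 17beta-estradiol as the ER stimulus; nearly all actives have a fitted effect of over 45% in size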
Aromatase (Homo sapiens) = Aromatase (Homo sapiens) (UniProt P11511); test: qHTS assay to identify aromatase inhibitors (AID 743083); further: nearly all actives have a fitted effect of over 55% in size
[8] = qHTS assay to identify aromatase inhibitors - cell viability counter screen (AID 743084);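 further: cells stimulated with testosterone during compound exposure; nearly all actives have a fitted effect of over 55% in size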
[9] = target: Aryl hydrocarbon receptor (Homo sapiens) (UniProt P35869); test: qHTS assay to identify small molecule that activate the aryl hydrocarbon receptor (AhR) signaling pathway (AID 743085);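 further: HG2L7.5c1 human HepG2 liver cells with stably integrated DRE-driven firefly reporter; nearly all actives have a fitted effect of over 15% in size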
Outline: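 Reporter assay in engineered HepG2 line HG2L7.5c1, whose plasmid carries twenty dioxin responsive elements upstream of firefly luciferase. Treatment lasted 24 h at 37C; ONE-Glo luminescence gauged induction.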

[10] = qHTS assay to identify small molecule that activate the aryl hydrocarbon receptor (AhR) signaling pathway - cell viability counter screen (AID 743086);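 further: HepG2 liver cells carrying the AhR DRE luciferase reporter; nearly all actives have a fitted effect of over 45% in size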
Outline: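 HepG2-AhR-luc (HG2L7.5c1) cells, 4000/well, treated 24 h at 37 C with compound; viability measured as CellTiter-Fluor fluorescence after 30 min in the same wells as the luciferase read.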

[11] = target: Peroxisome proliferator-activated receptor gamma (Homo sapiens) (UniProt P37231); test: qHTS assay to identify small molecule agonists of the peroxisome proliferator-activated receptor gamma (PPARg) signaling pathway (AID 743094; active means well fitted activation curve with a large enough effect in the signal ratio in the repeat runs, not every such curve was filed as active; inconclusive means weak or mixed curves, or effect the other way; inactive means no such curve, though single readings can be large or run the other way; the % refers to the signal ratio)
Outline: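 Compounds dissolved in DMSO were added to PPARg UAS-bla HEK293H cells for 17 h at 37C, and reporter expression was quantified by fluorescence intensity after 1 h with LiveBLAzer B/G FRET substrate.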

[12] = qHTS assay to identify small molecule phospholipidosis (PLD) inducers (AID 1259344; active means well fitted curve in the direction sought with a large enough effect; inconclusive means small, poorly fitted or top-dose-only effect, or another doubt; inactive means no such curve, though single readings can be large; an effect the other way counts as inactive or inconclusive)
Outline: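 Quantitative HTS in HepG2: compound plus LipidTOX Red dye for 24 h, paraformaldehyde fixation with Hoechst 33342, widefield high-content imaging; amiodarone as positive and DMSO as negative control.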

[13] = target: Nuclear receptor subfamily 1 group I member 2 (Rattus norvegicus) (UniProt Q9R1A7); test: Rat pregnane X receptor (rPXR) activation by small molecules, qHTS assay (AID 1346983); settings: rPXR luciferase reporter cells, One-Glo luminescence, 24 h; max activation: stronger effect = higher value; further: nearly all actives have a fitted effect of over 20% in size
Outline: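 Cell-based rPXR activation assay: rPXR cells, 2,000 per well, rested 5hr at 37 C, then exposed to compounds in DMSO for 24 hr at 37 C. Luciferase activity read by One-Glo luminescence after 30 min at room temperature.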

[14] = target: Nuclear receptor subfamily 1 group I member 2 (Homo sapiens) (UniProt O75469); test: CYP3A4 induction through human pregnane X receptor (PXR) by small molecules, qHTS assay (AID 1346984); further: nearly all actives have a fitted effect of over 40% in size
Outline: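 Readings come from a luciferase reporter: DPX-2 cells, which are HepG2 cotransfected with PXR and a CYP3A4-promoter construct, were exposed to test compounds for 24 h at 37C before One-Glo detection.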

[15] = target: Nuclear receptor subfamily 1 group I member 2 (Homo sapiens) (UniProt O75469); test: Human pregnane X receptor (PXR) activation by small molecules, qHTS assay (AID 1346985); further: nearly all actives have a fitted effect of over 40% in size
Outline: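 DPX-2 cells (HepG2 co-transfected with a PXR response element and a CYP3A4-promoter luciferase construct) were seeded at 2,000 per well, rested 5 hr at 37C, then exposed to DMSO-dissolved compounds for 24 hr. Activation was read as luciferase luminescence.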

[16] = qHTS assay to identify small molecule antagonists of the thyroid receptor (TR) signaling pathway (AID 743065); further: nearly all actives have a fitted effect of over 55% in size
Outline: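 GH3.TRE-Luc rat pituitary cells (two TREs driving luciferase) were dosed with compound, then stimulated with 1 nM T3 (final) for 23.5 h at 37 C. ONE-Glo luminescence was the read-out, with CellTiter-Fluor fluorescence as the cytotoxicity counter-screen.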

[17] = system: thyroid hormone receptor (rat, GH3 cells); test: qHTS assay to identify small molecule agonists of the thyroid receptor (TR) signaling pathway (AID 743066; calls by dose curve)
On the % scale 0 is the no-effect control and ±100 the full control effect.

Chain of Aryl hydrocarbon receptor (Homo sapiens) (P35869 whole entry, looked up): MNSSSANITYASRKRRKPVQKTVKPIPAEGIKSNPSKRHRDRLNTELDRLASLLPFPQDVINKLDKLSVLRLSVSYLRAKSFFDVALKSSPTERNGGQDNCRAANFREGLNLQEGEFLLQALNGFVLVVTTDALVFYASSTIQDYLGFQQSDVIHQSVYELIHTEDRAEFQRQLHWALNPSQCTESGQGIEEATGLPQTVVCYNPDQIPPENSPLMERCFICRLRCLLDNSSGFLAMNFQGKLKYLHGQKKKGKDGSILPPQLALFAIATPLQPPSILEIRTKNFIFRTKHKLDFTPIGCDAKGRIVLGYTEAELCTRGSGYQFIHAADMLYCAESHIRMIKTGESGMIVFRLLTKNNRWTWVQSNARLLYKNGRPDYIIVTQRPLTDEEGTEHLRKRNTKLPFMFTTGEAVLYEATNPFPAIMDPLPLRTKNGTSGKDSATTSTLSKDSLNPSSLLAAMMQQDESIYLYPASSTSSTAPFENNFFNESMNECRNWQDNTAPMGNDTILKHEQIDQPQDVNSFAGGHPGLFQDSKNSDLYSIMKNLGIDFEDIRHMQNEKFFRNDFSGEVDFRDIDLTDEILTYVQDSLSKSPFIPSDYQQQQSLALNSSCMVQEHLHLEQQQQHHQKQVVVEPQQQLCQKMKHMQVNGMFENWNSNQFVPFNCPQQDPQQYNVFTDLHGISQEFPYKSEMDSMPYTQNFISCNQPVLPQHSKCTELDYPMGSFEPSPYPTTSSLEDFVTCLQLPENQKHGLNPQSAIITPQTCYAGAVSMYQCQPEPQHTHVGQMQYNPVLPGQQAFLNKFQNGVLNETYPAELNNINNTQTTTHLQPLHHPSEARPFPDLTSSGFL
Chain of Nuclear receptor subfamily 1 group I member 2 (Rattus norvegicus) (Q9R1A7 whole entry, looked up): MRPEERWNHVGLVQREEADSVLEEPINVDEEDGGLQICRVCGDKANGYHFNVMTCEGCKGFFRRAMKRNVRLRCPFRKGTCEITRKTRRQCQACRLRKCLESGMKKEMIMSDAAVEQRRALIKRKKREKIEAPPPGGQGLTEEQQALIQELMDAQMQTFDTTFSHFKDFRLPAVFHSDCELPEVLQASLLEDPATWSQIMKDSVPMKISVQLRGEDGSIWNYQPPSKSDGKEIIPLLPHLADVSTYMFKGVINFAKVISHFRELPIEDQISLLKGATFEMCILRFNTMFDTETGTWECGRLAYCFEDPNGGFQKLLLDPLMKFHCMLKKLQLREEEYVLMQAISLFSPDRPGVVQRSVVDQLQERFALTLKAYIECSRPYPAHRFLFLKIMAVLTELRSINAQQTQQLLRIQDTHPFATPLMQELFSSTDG
Chain of Aromatase (Homo sapiens) (P11511 whole entry, looked up): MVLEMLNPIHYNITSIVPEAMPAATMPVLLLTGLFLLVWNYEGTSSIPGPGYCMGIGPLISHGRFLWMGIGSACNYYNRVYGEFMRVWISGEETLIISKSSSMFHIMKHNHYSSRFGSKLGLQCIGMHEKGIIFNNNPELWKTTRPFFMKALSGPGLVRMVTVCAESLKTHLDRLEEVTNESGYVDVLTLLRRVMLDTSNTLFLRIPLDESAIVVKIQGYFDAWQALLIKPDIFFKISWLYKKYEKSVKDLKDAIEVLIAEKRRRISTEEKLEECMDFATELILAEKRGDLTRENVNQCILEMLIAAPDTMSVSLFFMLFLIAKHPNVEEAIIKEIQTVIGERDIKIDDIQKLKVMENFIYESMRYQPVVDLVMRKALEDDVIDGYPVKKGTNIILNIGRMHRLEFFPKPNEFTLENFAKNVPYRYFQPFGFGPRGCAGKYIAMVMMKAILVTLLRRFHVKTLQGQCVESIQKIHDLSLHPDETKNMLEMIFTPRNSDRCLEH
Chain of Peroxisome proliferator-activated receptor gamma (Homo sapiens) (P37231 whole entry, looked up): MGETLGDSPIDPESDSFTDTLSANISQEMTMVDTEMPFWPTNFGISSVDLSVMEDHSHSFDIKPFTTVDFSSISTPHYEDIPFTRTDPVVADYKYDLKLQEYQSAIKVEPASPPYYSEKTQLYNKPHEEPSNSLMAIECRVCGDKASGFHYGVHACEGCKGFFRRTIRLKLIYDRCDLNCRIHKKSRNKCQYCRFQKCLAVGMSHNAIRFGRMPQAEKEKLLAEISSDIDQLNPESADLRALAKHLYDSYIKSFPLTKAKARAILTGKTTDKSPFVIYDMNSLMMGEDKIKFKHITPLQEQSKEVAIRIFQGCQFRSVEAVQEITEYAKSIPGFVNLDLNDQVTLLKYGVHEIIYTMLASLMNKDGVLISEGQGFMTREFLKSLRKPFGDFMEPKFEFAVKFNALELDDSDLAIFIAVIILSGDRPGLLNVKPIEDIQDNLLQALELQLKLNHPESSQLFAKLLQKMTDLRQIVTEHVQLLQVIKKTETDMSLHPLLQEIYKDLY
Chain of Estrogen receptor (Homo sapiens) (P03372 whole entry, looked up): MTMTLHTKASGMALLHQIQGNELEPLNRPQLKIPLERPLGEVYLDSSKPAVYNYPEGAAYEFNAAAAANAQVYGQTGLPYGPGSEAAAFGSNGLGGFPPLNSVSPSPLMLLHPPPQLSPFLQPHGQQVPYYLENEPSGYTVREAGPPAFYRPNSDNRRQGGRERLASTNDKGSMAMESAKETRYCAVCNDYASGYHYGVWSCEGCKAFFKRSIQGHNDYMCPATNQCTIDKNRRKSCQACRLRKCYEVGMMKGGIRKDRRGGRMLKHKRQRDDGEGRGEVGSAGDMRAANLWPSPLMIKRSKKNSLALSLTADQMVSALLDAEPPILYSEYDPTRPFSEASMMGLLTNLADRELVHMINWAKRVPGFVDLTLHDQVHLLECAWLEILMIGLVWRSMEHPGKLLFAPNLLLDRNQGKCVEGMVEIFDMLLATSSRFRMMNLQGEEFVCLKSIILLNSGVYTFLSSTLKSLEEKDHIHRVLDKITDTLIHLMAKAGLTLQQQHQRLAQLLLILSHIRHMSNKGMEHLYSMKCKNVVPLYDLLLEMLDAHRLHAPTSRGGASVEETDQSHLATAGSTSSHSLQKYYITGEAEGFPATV

FCOC(C(F)(F)F)C(F)(F)F
inactive: Potency [1] | Potency [2] | Potency [3] | Potency [4] | Potency [5] | Potency [6] | Potency [7] | Potency (Aromatase (Homo sapiens)) | Potency [8] | Potency [9] | Potency [10] | Potency [11] | Potency [12] | max activation [13] -0.275% | Potency [14] | Potency [15]

CS(=O)(=O)OCC(O)C(O)COS(C)(=O)=O (centres undefined)
inactive: Potency [16] | Potency [17] | Potency [2] | Potency [3] | Potency [4] | Potency [5] | Potency [6] | Potency [7] | Potency (Aromatase (Homo sapiens)) | Potency [8] | Potency [9] | Potency [11] | Potency [12] | max activation [13] -4.2% | Potency [14] | Potency [15]

CC(=O)Oc1c(C)cc(OCC(O)CNC(C)C)c(C)c1C (centres undefined)
inactive: Potency [16] | Potency [17] | Potency [3] | Potency [7] | Potency (Aromatase (Homo sapiens)) | Potency [8] | Potency [9] | Potency [11] | Potency [12] | max activation [13] -4.59% | Potency [14] | Potency [15]
active: Potency [4] 10.7 µM [inconclusive] | Potency [5] 3.76 µM

CC1CS(=O)(=O)CCN1/N=C/c1ccc([N+](=O)[O-])o1 (centres undefined)
inactive: Potency [16] | Potency [17] | Potency [2] | Potency [3] | Potency [4] | Potency [5] | Potency [6] | Potency [7] | Potency (Aromatase (Homo sapiens)) | Potency [8] | Potency [9] | Potency [11] | Potency [12] | max activation [13] -7.04% | Potency [14] | Potency [15]

C[C@H](CCCC(C)(C)O)[C@H]1CC[C@H]2[C@@H]3CC=C4C[C@@H](O)CC[C@]4(C)[C@H]3CC[C@]12C
inactive: Potency [1] | Potency [3] | Potency [7] | Potency (Aromatase (Homo sapiens)) | Potency [8] | Potency [9] | Potency [10] | Potency [11] | Potency [12] | max activation [13] -4.18% | Potency [14] | Potency [15]

OCCO[C@@H]1[C@@H](O)[C@H](O)[C@@H](CO)O[C@@H]1O
inactive: Potency [1] | Potency [3] | Potency [4] | Potency [5] | Potency [7] | Potency (Aromatase (Homo sapiens)) | Potency [8] | Potency [9] | Potency [10] | Potency [11] | Potency [12] | max activation [13] -3.49% | Potency [14] | Potency [15]

CCCCCCCCCCCCCCCC(=O)OC[C@@H](O)[C@H]1OC[C@H](O)[C@H]1O
inactive: Potency [1] | Potency [2] | Potency [4] | Potency [5] | Potency [6] | Potency [7] | Potency (Aromatase (Homo sapiens)) | Potency [8] | Potency [9] | Potency [10] | Potency [11] | Potency [12] | max activation [13] 2.9% | Potency [14] | Potency [15]

Nc1nc2c(c(=O)[nH]1)N(C=O)C(CNc1ccc(C(=O)N[C@@H](CCC(=O)O)C(=O)O)cc1)CN2 (some centres undefined)
inactive: Potency [1] | Potency [3] | Potency [7] | Potency (Aromatase (Homo sapiens)) | Potency [8] | Potency [9] | Potency [10] | Potency [11] | Potency [12] | max activation [13] 3.43% | Potency [14] | Potency [15]

CC1C(=O)CC2C3(C)CCC2(C(C)C(=O)O)C(=O)C13 (centres undefined)
inactive: Potency [1] | Potency [3] | Potency [4] | Potency [5] | Potency [6] | Potency [7] | Potency (Aromatase (Homo sapiens)) | Potency [8] | Potency [9] | Potency [10] | Potency [12] | max activation [13] 0.0537% | Potency [14] | Potency [15]

C[N+]1(C)[C@@H]2CC(OC(=O)C(O)(c3cccs3)c3cccs3)C[C@H]1[C@@H]1O[C@@H]12 (some centres undefined)
inactive: Potency [1] | Potency [2] | Potency [3] | Potency [4] | Potency [6] | Potency [7] | Potency (Aromatase (Homo sapiens)) | Potency [8] | Potency [9] | Potency [11] | Potency [12] | max activation [13] -1.38% | Potency [14] | Potency [15]

COC(=O)CC[C@H](N)C(=O)O
inactive: Potency [16] | Potency [17] | Potency [2] | Potency [3] | Potency [4] | Potency [5] | Potency [6] | Potency [7] | Potency (Aromatase (Homo sapiens)) | Potency [8] | Potency [9] | Potency [10] | Potency [11] | Potency [12] | max activation [13] -5.81% | Potency [14] | Potency [15]

CN[C@@H]1[C@H](O[C@H]2[C@H](O[C@H]3[C@H](O)[C@@H](O)[C@H](N=C(N)N)[C@@H](O)[C@@H]3N=C(N)N)O[C@@H](C)[C@]2(O)C=O)O[C@@H](CO)[C@H](O)[C@H]1O
inactive: Potency [16] | Potency [17] | Potency [2] | Potency [3] | Potency [4] | Potency [5] | Potency [6] | Potency [7] | Potency (Aromatase (Homo sapiens)) | Potency [8] | Potency [9] | Potency [10] | Potency [11] | Potency [12] | max activation [13] -1.83% | Potency [14] | Potency [15]

CN[C@@H]1[C@H](O[C@H]2[C@H](O[C@H]3[C@H](O)[C@@H](O)[C@H](N=C(N)N)[C@@H](O)[C@@H]3N=C(N)N)O[C@@H](C)[C@]2(O)CO)O[C@@H](CO)[C@H](O)[C@H]1O
inactive: Potency [1] | Potency [3] | Potency [7] | Potency (Aromatase (Homo sapiens)) | Potency [8] | Potency [10] | Potency [11] | Potency [12] | max activation [13] -1.72% | Potency [14] | Potency [15]

Nc1ncnc2c1ncn2CCOCP(=O)(O)O
inactive: Potency [16] | Potency [17] | Potency [2] | Potency [3] | Potency [4] | Potency [5] | Potency [6] | Potency [7] | Potency [8] | Potency [9] | Potency [10] | Potency [11] | Potency [12] | max activation [13] -0.588% | Potency [14] | Potency [15]
